High-throughput results deposited in PubChem by Broad Institute.
This is a sample that favours compounds with a hit; in the whole collection about 3% have one here.
C2C12 statin: suppression of simvastatin myotoxicity. rescue of ATP level, % at 7.49 µM. C2C12 myotubes + simvastatin, ATP luminescence, 48 h; scaled: DMSO 0, geranylgeraniol control 100. actives 0.78% (n = 330,000). AID 602340;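 active = mean ATP rescue above about 67%, or every replicate alone reaching that limit, limit read from the data, passing the limit was not always enough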;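 also: myotubes were challenged with 10 µM simvastatin during compound exposure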
Wnt bcat act: activators of Wnt/beta-catenin signaling; Wnt/beta-catenin reporter cell assay, activator, plate reader; activation, % at 9.35 µM; actives 1.2% (n = 300,000); in the data active = activation above about 30%, passing the limit was not always enough;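 also: 0% = neutral control wells and 100% = positive control wells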
esBAF inh: SWI/SNF esBAF complex inhibition | mouse ES cells, Bmi1-luciferase knock-in reporter, 24 h; 100% = twice the neutral-well signal | reporter increase, % at 12.5 µM | actives 2% (n = 350,000); in the data active = activation above about 40%;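 also: 0% = median of the plate's neutral control wells and 100% = double that signal; a rise in the Bmi1 reporter signal indicates esBAF inhibition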
MITF act: MITF TRPM1 promoter activation in melanoma cells | SK-MEL-5 TRPM1-promoter luciferase, 24 h; % of positive control, neutral wells = 0 | activation, % at 12.5 µM | actives 0.75% (n = 300,000) | AID 588334;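 active = mean activation of at least 80% with every replicate also reaching 80%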;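 also: 0% = neutral control wells and 100% = parthenolide positive control wells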
Starred values were filed as active, the others as inactive; ? = inconclusive; · = no result shown.

SMILES	C2C12 statin	Wnt bcat act	esBAF inh	MITF act
Clc1ccc(-c2nc(C3CCCCC3)no2)cc1	4	71*	76*	91*
Cc1ccc(NC(=O)c2cn(-c3cccc(C)n3)cn2)cc1	-26	·	26	106*
COCc1cc(C)nc(N2CCN(c3ccccc3)CC2)c1C#N	-2	·	-3	10
O=C(C[C@H]1CC[C@@H](NS(=O)(=O)c2ccc(F)cc2)[C@H](CO)O1)NC1CCCCC1	2	·	10	·
Cc1ccc(N2CCN(/N=C/c3ccccc3[N+](=O)[O-])CC2)cc1	-2	11	15	14
COC(CNc1ncnc2sc(-c3ccccc3)cc12)OC	-7	1	22	21
O=C(CC(SCCO)c1ccc2c(c1)OCO2)c1cccs1 (stereo unspecified)	24	42*	84*	88*
COC(=O)c1cc(NC(=O)c2cccs2)ccc1N1CCOCC1	·	-3	·	3
O=C(N/N=C/c1cn(-c2ccccc2)nc1-c1cc2ccccc2o1)c1ccncc1	·	·	·	37
CC(=O)Nc1ccc(N/C=C/C(=O)c2ccc(Cl)cc2)cc1	-3	27	59*	·
CC(=O)Nc1ccc(OC/C=C(\C)Cl)cc1	-4	·	55*	29
CCc1ccc2[nH]c(C(=O)Nc3ccc(Br)c(C)n3)cc2c1	-7	16	44*	66
O=C(N[C@@H]1CC[C@@H](CCNS(=O)(=O)c2ccccc2)O[C@@H]1CO)c1cccc(F)c1	1	·	3	·
Cc1noc(C)c1S(=O)(=O)Nc1ccc2c(c1)C(=O)N([C@@H](C)CO)C[C@@H](C)[C@@H](CN(C)Cc1ccc(-c3ccccc3)cc1)O2	44	·	1	·
O=C(NCCc1ccccc1)c1ccc2c(c1)OCCO2	-3	-2	-85	-88
COc1cc2c(cc1NCc1ccccn1)oc1ccccc12	-33	24	45*	24
Cc1cnc(NC(=O)COc2ccccc2)s1	6	58*	22	·
Cc1ccc(Cn2ccsc2=NC(=O)COC(=O)c2ccc(O)cc2O)cc1	-10	6	47*	41
O=C(Nc1ccn(Cc2ccccc2)n1)c1ccc2c(c1)OCO2	·	16	·	72
OCCN(CCCn1c(-c2ccncc2)nc2ccccc21)c1nc(CN2CCCCC2)cs1	66*	3	4	-1
Cn1cnc(S(=O)(=O)N2C[C@H](O)COC[C@@H]3O[C@H](CC(=O)NCc4ccc(F)cc4)CC[C@H]32)c1	10	·	-2	·
O=C(CNC(=O)c1ccncc1)N/N=C/c1ccc(Br)cc1	8	-2	-10	-14
CCCCN(C)C(=O)c1cc2cc3ccc(OC)cc3nc2o1	-35	1	?	41
O=C(N/N=C\c1ccccn1)c1ccccc1O	·	36*	·	10
CC(=O)Nc1ccc(-c2csc(NCCc3ccccc3)n2)cc1	40	3	47*	·
SMILES	C2C12 statin	Wnt bcat act	esBAF inh	MITF act
Cc1nc2ccc(NC(=O)Cc3c(F)cccc3Cl)cc2s1	·	39*	·	108*
CCn1c(=O)c(C(=O)NCc2ccc(Cl)cc2)c(O)c2ccccc21	10	43*	12	·
Cc1ccc(NC(=O)Nc2ccnc(-c3cccnc3)n2)cc1	·	55*	·	-3
c1ccc(-c2noc(-c3cccc4ccccc34)n2)nc1	-3	·	-47	-6
CC(/C=N/NC(=O)Cc1cccs1)=C\c1ccccc1	·	·	·	124*
CC1(C(=O)Nc2ccc3c(c2)OCO3)CCN1C(=O)C1(c2ccc(Cl)cc2)CC1 (stereo unspecified)	0	51*	10	·
COc1ccc(S(=O)(=O)Nc2ccc3c(c2)CC(=O)N([C@H](C)CO)C[C@@H](C)[C@H](CN(C)Cc2ccc(Cl)c(Cl)c2)O3)cc1	110*	·	5	·
Cc1nn(-c2ccccc2)c(/N=C/c2ccc(O)cc2)c1-c1ccccc1	6	·	?	83*
NC(=O)COC(=O)C(Cc1ccccc1)NS(=O)(=O)c1ccccc1F (stereo unspecified)	109*	-3	-7	-3
C=CCn1c(=NC(=O)c2cccc(N3C(=O)CCC3=O)c2)sc2cccc(OC)c21	-11	1	-5	11
CCn1c(CSc2nc3ccccc3[nH]2)n[nH]c1=S	101*	0	-2	7
O=C(CCc1nnc(Cc2ccc(-c3ccccc3)cc2)o1)N1CCCC1	·	-1	·	-2
COc1ccc(C)cc1-n1nc2ccccc2n1	6	-1	6	2
CC(=O)C1CCCN(C(=O)c2ccc3oc(CCc4ccccc4)nc3c2)C1 (stereo unspecified)	10	14	?	25
CN(C)C(=O)C[C@H]1CC[C@@H]2[C@H](COC[C@H](O)CN2CC2CC2)O1	-6	·	-4	·
O=C(Nc1ccc(Br)cc1)C1CCCN1S(=O)(=O)c1cccs1 (stereo unspecified)	139*	·	7	-4
Nc1ccc(C#Cc2ccc3sc4ccccc4c(=O)c3c2)cc1	13	18	43*	66
O=C(NC1CCCC1)c1cc2ccccc2o1	·	27	·	24
Cc1noc(C)c1NC(=O)Nc1ccc2c(c1)C(=O)N([C@H](C)CO)C[C@H](C)[C@@H](CN(C)S(=O)(=O)c1c(C)noc1C)OCCCC[C@H](C)O2	24	·	2	·
CCCNC(=O)C[C@@H]1CC[C@@H]2[C@H](COc3ccc(NC(=O)NCC)cc3C(=O)N2C)O1	3	·	0	·
Cc1ccc(NC(=O)CCc2c(C)nn(-c3ccc(N4CCCCC4)nn3)c2C)cc1	-8	13	38	31
C[C@H](CO)N1C[C@H](C)[C@H](CN(C)C(=O)Nc2ccc3c(c2)OCO3)OCc2ccccc2-c2c(n(C)c3ccccc23)C1=O	22	·	93*	·
C=CCN=C1SC(C)C(=O)N1S(=O)(=O)c1ccccc1 (stereo unspecified)	109*	-5	-1	11
C/C(=N\Nc1cccc2cccnc12)c1ccc(N)cc1	6	2	64*	16
CO[C@H]1CN(C)C(=O)c2ccc(NC(=O)C3CC3)cc2OC[C@H](C)N(C(=O)c2cnccn2)C[C@@H]1C	-8	·	-2	·
SMILES	C2C12 statin	Wnt bcat act	esBAF inh	MITF act
c1ccc2oc(SCc3nc4ccccc4s3)nc2c1	·	·	·	60
O=C(O)c1c2c(nc3ccc(S(=O)(=O)N4CCC(C(=O)NCc5ccc(Cl)cc5)CC4)cc13)CCCC2	4	-1	1	-1
C[C@@H]1CN([C@H](C)CO)C(=O)c2cc(NC(=O)Nc3ccc4c(c3)OCO4)ccc2O[C@@H](C)CCCCO[C@H]1CN(C)S(=O)(=O)c1cn(C)cn1	·	·	58*	·
Cc1ccc(C(=O)OCC(=O)c2c[nH]c3ccccc23)cc1	·	9	·	44
CN1C(=O)c2cc(NC(=O)c3cccs3)ccc2OC[C@H]2O[C@@H](CC(=O)NCCN3CCCCC3)CC[C@H]21	-42	·	-2	·
Nc1nc(SCc2ccccc2)ns1	-4	·	50*	35
COc1ccc(C(=O)NC(C(=O)NCc2ccccn2)C(C)C)cc1 (stereo unspecified)	136*	-7	2	-8
CCOC(=O)c1c(C)[nH]c(C(=O)COC(=O)C2CC(=O)N(Cc3ccccc3)C2)c1C (stereo unspecified)	92*	·	4	-20
Cc1ccc(-c2csc(NC(=O)c3ccc(Br)cc3)c2C(=O)O)cc1	-4	16	43	106*
